Reference: PubChem BioAssay (NCATS)
Several values for one entry are separate records, joined by “and”; a condition that tells them apart may be missing. Equal values may be shown once. Results filed as inconclusive are left out. Activity calls are given as the source filed them. Calls come from the whole dose curve; as a rule, active = well fitted curve in the direction sought with a large enough effect; inconclusive = small, poorly fitted or top-dose-only effect, or another doubt; inactive = no such curve, though single readings can be large; an effect the other way counts as inactive or inconclusive.

What was measured:
[1] = qHTS of pediatric cancer cell lines to identify multiple opportunities for drug repurposing: Primary screen for TC32 cells (AID 1347089); note: nearly all actives have a fitted effect of over 60% in size; note: potency is the fitted concentration of half-maximal effect
Method in brief: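 Luminescent ATP read-out (CellTiter-Glo) of metabolically active TC32 cells after 48 h exposure. Concentration-response curves came from 11-point (MIPE, 0.78 nM–46 µM) or 8-point (NPC, 0.59 nM–46 µM) primary titrations; follow-up used 11 points.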

[2] = qHTS of pediatric cancer cell lines to identify multiple opportunities for drug repurposing: Primary screen for DAOY cells (AID 1347090); note: nearly all actives have a fitted effect of over 55% in size; note: potency is the fitted concentration of half-maximal effect
Method in brief: (§1)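 Eight- or eleven-point concentration series, 48 h treatment at 37 degrees C in growth media; readout CellTiter-Glo luminescence. Potency and efficacy were taken from the concentration-response curves.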

[3] = qHTS of pediatric cancer cell lines to identify multiple opportunities for drug repurposing: Primary screen for SJ-GBM2 cells (AID 1347091); note: potency is the fitted concentration of half-maximal effect
Method in brief: as §1

[4] = qHTS of pediatric cancer cell lines to identify multiple opportunities for drug repurposing: Primary screen for A673 cells (AID 1347092); note: nearly all actives have a fitted effect of over 45% in size; note: potency is the fitted concentration of half-maximal effect
Method in brief: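 Cell viability of A673 measured by CellTiter-Glo ATP luminescence after 48 hours compound exposure. Dilution series spanned 0.78 nM to 46 µM (MIPE, 11-point) or 0.59 nM to 46 µM (NPC, 8-point); bortezomib 2.3 uM positive control.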

[5] = qHTS of pediatric cancer cell lines to identify multiple opportunities for drug repurposing: Primary screen for SK-N-MC cells (AID 1347093); note: potency is the fitted concentration of half-maximal effect
Method in brief: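 Metabolically active cells were quantified by ATP-dependent luminescence (CellTiter-Glo, 15 min at room temperature) following 48 h treatment. Cells had been plated at 500-1,000 per well and settled for 5 h beforehand.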

[6] = qHTS of pediatric cancer cell lines to identify multiple opportunities for drug repurposing: Primary screen for BT-37 cells (AID 1347094); note: potency is the fitted concentration of half-maximal effect
Method in brief: (§2)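 Cells seeded at 500-1,000 cells/well in growth media, rested 5 hours at 37 degrees C, 5% CO2, then dosed; MIPE compounds at 11-point (from 0.78 nM) and NPC at 8-point (from 0.59 nM) final concentrations. Viability by CellTiter-Glo luminescence after 48 hours.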

[7] = qHTS of pediatric cancer cell lines to identify multiple opportunities for drug repurposing: Primary screen for NB-EBc1 cells (AID 1347095); note: potency is the fitted concentration of half-maximal effect
Method in brief: as §2

[8] = qHTS of pediatric cancer cell lines to identify multiple opportunities for drug repurposing: Primary screen for U-2 OS cells (AID 1347096); note: nearly all actives have a fitted effect of over 50% in size; note: potency is the fitted concentration of half-maximal effect
Method in brief: (§3)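 Cells (500-1,000/well) in growth media were settled 5 h at 37 degrees C, then given compounds for 48 h. Viability was read as CellTiter-Glo luminescence. Primary runs used MIPE at 11 points (0.78 nM-46 µM) and NPC at 8 points (0.59 nM-46 µM); follow-ups used 11 points.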

[9] = qHTS of pediatric cancer cell lines to identify multiple opportunities for drug repurposing: Primary screen for Saos-2 cells (AID 1347097); note: nearly all actives have a fitted effect of over 40% in size; note: potency is the fitted concentration of half-maximal effect
Method in brief: as §2

[10] = qHTS of pediatric cancer cell lines to identify multiple opportunities for drug repurposing: Primary screen for LAN-5 cells (AID 1347100); note: potency is the fitted concentration of half-maximal effect
Method in brief: as §3

[11] = qHTS of pediatric cancer cell lines to identify multiple opportunities for drug repurposing: Primary screen for BT-12 cells (AID 1347101); note: nearly all actives have a fitted effect of over 25% in size; note: potency is the fitted concentration of half-maximal effect
Method in brief: (§4)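 Cells (500-1,000/well) rested 5 h, then received compounds for 48 h; metabolically active cells were measured by CellTiter-Glo luminescence. Final concentrations spanned up to 46 µM (MIPE, 11-point) or 0.59 nM-46 µM (NPC, 8-point) in primary screens, 11-point in follow-ups.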

[12] = qHTS of pediatric cancer cell lines to identify multiple opportunities for drug repurposing: Primary screen for Rh18 cells (AID 1347102); note: nearly all actives have a fitted effect of over 65% in size; note: potency is the fitted concentration of half-maximal effect
Method in brief: as §3

[13] = qHTS of pediatric cancer cell lines to identify multiple opportunities for drug repurposing: Primary screen for OHS-50 cells (AID 1347103); note: nearly all actives have a fitted effect of over 40% in size; note: potency is the fitted concentration of half-maximal effect
Method in brief: as §4

[14] = qHTS of pediatric cancer cell lines to identify multiple opportunities for drug repurposing: Primary screen for MG 63 (6-TG R) cells (AID 1347105); note: nearly all actives have a fitted effect of over 50% in size; note: potency is the fitted concentration of half-maximal effect
Method in brief: as §2

[15] = qHTS of pediatric cancer cell lines to identify multiple opportunities for drug repurposing: Primary screen for control Hh wild type fibroblast cells (AID 1347106); note: nearly all actives have a fitted effect of over 55% in size; note: potency is the fitted concentration of half-maximal effect
Method in brief: as §3

[16] = qHTS of pediatric cancer cell lines to identify multiple opportunities for drug repurposing: Primary screen for Rh30 cells (AID 1347107); note: series mostly up to about 46 µM; nearly all actives have a fitted effect of over 75% in size
Method in brief: as §3

[17] = qHTS of pediatric cancer cell lines to identify multiple opportunities for drug repurposing: Primary screen for Rh41 cells (AID 1347108); note: nearly all actives have a fitted effect of over 70% in size; note: potency is the fitted concentration of half-maximal effect
Method in brief: as §2

[18] = qHTS of pediatric cancer cell lines to identify multiple opportunities for drug repurposing: Primary screen for SK-N-SH cells (AID 1347098); note: nearly all actives have a fitted effect of over 65% in size; note: potency is the fitted concentration of half-maximal effect
Method in brief: as §4

[19] = qHTS of pediatric cancer cell lines to identify multiple opportunities for drug repurposing: Primary screen for NB1643 cells (AID 1347099); note: nearly all actives have a fitted effect of over 50% in size; note: potency is the fitted concentration of half-maximal effect
Method in brief: as §2

[20] = qHTS of pediatric cancer cell lines to identify multiple opportunities for drug repurposing: Primary screen for RD cells (AID 1347104); note: nearly all actives have a fitted effect of over 55% in size
Method in brief: as §2

Measured: Potency

Cn1ccc2cc3c(cc21)CCN3C(=O)Nc1cccnc1
active: [4] 11.8 µM
not listed: [18] | [19] | [20]
inactive: all other assays above

CN1CCN2c3ccccc3Cc3ccccc3C2C1 (stereo unspecified)
not listed: [10] | [13] | [20]
inactive: all other assays above

COc1ccccc1OCC(O)CN1CCN(CC(=O)Nc2c(C)cccc2C)CC1 (stereo unspecified)
not listed: [5] | [20]
inactive: all other assays above

O=C1c2c(O)ccc(O)c2C(=O)c2c(NCCNCCO)ccc(NCCNCCO)c21
active: [1] 658 nM and 59.2 nM | [2] 2.96 µM and 2.66 µM | [3] 332 nM and 422 nM | [4] 590 nM and 168 nM | [5] 235 nM and 1 nM | [6] 243 nM and 38.9 nM | [7] 74.3 nM and 59.6 nM | [8] 18.7 µM and 10.6 µM | [9] 1.66 µM and 1.68 µM | [18] 383 nM and 486 nM | [19] 469 nM and 668 nM | [10] 0.0833 µM | [11] 1.72 µM and 490 nM | [12] 2.09 µM and 2.37 µM | [13] 344 nM and 49 nM | [14] 0.372 µM | [15] 13.3 µM | [17] 4.18 µM and 9.44 µM

CN1CCC(=C2c3ccccc3C=Cc3ccccc32)CC1
inactive: [1] | [2] | [3] | [7] | [8] | [14] | [15] | [16] | [17]
active: [4] 18.7 µM | [18] 24.1 µM | [13] 13.8 µM and 19.3 µM

Nc1ccn([C@H]2CC[C@@H](CO)O2)c(=O)n1
active: [5] 18.7 µM and 21.1 µM
inactive: all other assays above

NCCc1cnc[nH]1
inactive: all assays above

CCCCc1oc2ccccc2c1C(=O)c1cc(I)c(OCCN(CC)CC)c(I)c1
inactive: [1] | [15] | [16]
active: [2] 5.9 µM | [3] 8.33 µM | [4] 4.69 µM and 26.6 µM | [5] 1.18 µM and 13.3 µM | [6] 30.9 µM | [7] 8.33 µM | [8] 7.43 µM | [9] 18.7 µM and 26.6 µM | [18] 8.57 µM and 21.7 µM | [10] 1.48 µM | [11] 4.32 µM and 21.9 µM | [12] 16.6 µM | [13] 5.44 µM and 11 µM

CN1C2CCC1CC(OC(=O)C(CO)c1ccccc1)C2 (stereo unspecified)
not listed: [18] | [20]
inactive: all other assays above

CS(=O)(=O)Nc1ccc([N+](=O)[O-])cc1Oc1ccccc1
active: [5] 23.5 µM
not listed: [10] | [19]
inactive: all other assays above

CC(C)Cc1ccc(C(C)C(=O)O)cc1 (stereo unspecified)
not listed: [6] | [20]
inactive: all other assays above

COc1ccc(C2CNC(=O)C2)cc1OC1CCCC1 (stereo unspecified)
not listed: [20]
inactive: all other assays above
